# Assay results from article PMC4336329 (PLoS ONE, 2015).
# In all, about 310,000 compounds went through this assay and about 14,000 (4.5%) showed an effect of 50% or more. The effect is printed as a negative number. Many of the other results were omitted from the sample, so strong results are more common in it than they were.
# Target: human ether-à-go-go-related gene (hERG) potassium channel (human, UniProt Q12809)
# Experiment: primary screen, population patch clamp on CHO cells stably expressing hERG; higher = less effect of the substance
# 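Also: peak tail current of the secondary pulse compared with the same well before compound.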
# human ether-à-go-go-related gene (hERG) potassium channel, sequence (Q12809 whole entry, looked up): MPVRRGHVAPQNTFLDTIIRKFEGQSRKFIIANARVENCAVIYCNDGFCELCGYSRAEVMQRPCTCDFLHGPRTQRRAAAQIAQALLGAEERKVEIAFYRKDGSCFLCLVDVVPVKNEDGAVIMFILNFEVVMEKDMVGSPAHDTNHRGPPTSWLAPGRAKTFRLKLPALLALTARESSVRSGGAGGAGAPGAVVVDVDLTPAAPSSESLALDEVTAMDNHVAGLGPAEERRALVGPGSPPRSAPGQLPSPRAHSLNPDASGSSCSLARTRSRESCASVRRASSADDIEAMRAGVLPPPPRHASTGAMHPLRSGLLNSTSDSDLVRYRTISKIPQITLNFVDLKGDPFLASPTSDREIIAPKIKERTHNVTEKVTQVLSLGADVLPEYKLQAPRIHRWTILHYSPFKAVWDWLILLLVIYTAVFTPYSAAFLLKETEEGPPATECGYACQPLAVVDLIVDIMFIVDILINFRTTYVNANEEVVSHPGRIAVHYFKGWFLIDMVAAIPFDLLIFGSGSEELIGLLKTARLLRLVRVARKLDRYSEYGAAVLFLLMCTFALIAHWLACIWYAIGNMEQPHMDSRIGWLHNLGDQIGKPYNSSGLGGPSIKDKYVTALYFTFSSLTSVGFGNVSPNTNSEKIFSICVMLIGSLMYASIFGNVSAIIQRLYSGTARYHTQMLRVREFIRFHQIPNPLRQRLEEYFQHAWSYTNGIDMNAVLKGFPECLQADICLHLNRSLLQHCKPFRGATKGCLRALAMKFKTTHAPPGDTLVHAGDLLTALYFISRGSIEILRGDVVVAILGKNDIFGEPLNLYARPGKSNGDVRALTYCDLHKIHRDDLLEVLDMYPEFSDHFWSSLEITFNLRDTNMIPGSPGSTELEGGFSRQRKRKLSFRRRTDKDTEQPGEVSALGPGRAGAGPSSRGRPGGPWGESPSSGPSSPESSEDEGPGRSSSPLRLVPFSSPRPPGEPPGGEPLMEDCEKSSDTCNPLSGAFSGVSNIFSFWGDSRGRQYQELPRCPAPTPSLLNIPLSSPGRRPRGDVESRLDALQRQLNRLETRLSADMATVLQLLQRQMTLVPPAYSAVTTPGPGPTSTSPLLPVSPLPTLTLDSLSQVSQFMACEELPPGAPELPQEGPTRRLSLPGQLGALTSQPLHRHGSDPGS
row,Compound,"hERG current change (%, negative = inhibition) at 10uM [%]"
1,Cc1ccc(/C=N/Nc2ccc3ccccc3n2)o1,-47.4
2,Cc1ccc(CN2CCN(Cc3cnc(C)s3)CC2CCO)cc1 (stereo not drawn),-19.4
3,Cc1ccc(S(=O)(=O)N(CC(=O)Nc2cccnc2)c2ccc(Br)cc2)cc1,-50.3
4,CC1C=CCC2C(=O)N(c3ccc(Cl)cc3O)C(=O)C12 (stereo not drawn),-2.47
5,O=C(c1ccc(F)cc1)C1CCN(C(=O)c2ccccc2)CC1,-9.13
6,CC(C)(C)N1[C@@H](CC(=O)O)c2cc(C(F)(F)F)ccc2S1(=O)=O,11.2
7,COc1cc2c(c(OC)c1OC)-c1c(cc3c(c1OC)OCO3)C[C@H](C)[C@@](C)(O)C2,28.4
8,Br.CC(C)Cc1ccc(C2=CSC3=NCCN23)cc1,-70.5
9,COc1ccc(C(=O)NC2CC(C)(C)Cc3c2cnn3-c2ccccc2)c(OC)c1 (stereo not drawn),-2.5
10,Cc1ccccc1OCCCCCCN1CCNCC1.O=C(O)C(=O)O,-1.56
11,CCNC(=S)Nc1cc(OCC)c(NC(=O)c2ccco2)cc1OCC,-1.82
12,COc1ccc(NC(=O)CN2CCC(NC(=O)c3ccc(OC)cc3)CC2)cc1,-51.1
13,CCOc1ccccc1N1CCN(Cc2cc3c(cc2[N+](=O)[O-])OCO3)CC1,-20.6
14,Cc1ccc(C)c2c1cc(C)c1nnc(SCC(=O)Nc3nc4c(s3)CCCC4)n12,1.01
15,O=C1N(Cc2cccc(Cl)c2)C[C@@H]2C[C@@H](c3ccc4nonc4c3)N3CCC[C@@]123,-55.1
16,COc1ccc(CC(=O)NCc2nnc(SCC(=O)c3ccc(OC)cc3)n2C)cc1,-3.61
17,CC(CC(=O)N(CCC1=CCCCC1)c1c(N)n(Cc2ccccc2)c(=O)[nH]c1=O)c1ccccc1 (stereo not drawn),17.1
18,CC(=O)Nc1ccc(N2CCCCC2)c(C(=O)Nc2cccc(C)c2)c1,-18.1
19,CCCOc1ccc(-c2nnn(CC(=O)N3CCCCC3)n2)cc1,12.9
20,CC(NC(=O)c1ccccc1Cl)c1ccc(-n2ccnc2)cc1 (stereo not drawn),-34.2
21,O=C(N/C(=C/c1cccc([N+](=O)[O-])c1)C(=O)N1CCCCC1)c1ccco1,-2.24
22,COCCN(Cc1cc2cc3c(cc2nc1Cl)OCO3)C(=O)c1cccc(C)c1,-64.3
23,COc1ccc(OC)c(NC(=O)Cc2coc3cc(C)cc(C)c23)c1,1.9
24,C=Cn1cc[n+](CC(=O)c2ccc(-c3ccccc3)cc2)c1.[Br-],7.91

row,Compound,"hERG current change (%, negative = inhibition) at 10uM [%]"
1,O=C(c1ccc2oc(Cc3ccc(Cl)cc3)nc2c1)N1CC[C@H](O)C1,4.21
2,N#Cc1cnn2c(-c3ccccc3)ccnc12,2.49
3,Cn1c(CN2CCCCC2)nc2cc(NC(=O)c3ccc(Cl)cc3)ccc21,-59.8
4,Cc1cc(CNC(=O)c2cccnc2Cl)c2ccccc2n1,-2.82
5,O=C(COc1ccc(-c2nnco2)cc1)Nc1c(F)cccc1F,0.851
6,CC1CCC2(CC1)NC(=O)N(CC(=O)Nc1cccc(C#N)c1)C2=O (stereo not drawn),9.8
7,COc1ccc(Cl)cc1C(=O)N1CCC2(CC1)CC(=O)c1ccccc1O2,-80.5
8,COc1cccc(/C=N/NC(=O)c2ccc(N3CCCC3=O)cc2)c1,-19.8
9,Cc1noc(C)c1COc1ccccc1C(=O)NCCc1ccc(Cl)cc1,-20.8
10,COc1ccc(-c2nnnn2C)cc1S(=O)(=O)Nc1ccc(C)cc1C,-7.53
11,CCCNNC(=O)C(O)(c1cccc(C)c1)c1cccc(C)c1,-2.43
12,Cc1cccc(C)c1NC(=O)NNC(=O)c1cc(C(C)(C)C)nn1Cc1ccccc1,0.818
13,COc1ccc(S(=O)(=O)N2CCOCC2)cc1NC(=O)COC(=O)C1CCC1,-6.23
14,CC(=O)OC1N=C(c2ccccc2Cl)c2cc(Br)ccc2NC1=O (stereo not drawn),-40.3
15,Cc1ccc(-c2noc(CCC(=O)NCCCN3CCN(c4cccc(Cl)c4)CC3)n2)cc1,2.45
16,CCCCCCC1CC(C)(C(=O)C[NH2+]c2nncs2)OC1=O.[Br-] (stereo not drawn),-66.3
17,Cc1ccc(-n2c(C)nc3ccsc3c2=O)cc1,1.42
18,O=C(OC1Cn2c(=O)ccc(=O)n2C1)c1ccc([N+](=O)[O-])cc1,-12.8
19,Cl.OCCN1CCN(CC(O)COCCOc2ccc(Br)cc2)CC1 (stereo not drawn),-20.2
20,Cn1c(N2CCCC2)nc2c1c(=O)n(Cc1ccc(F)cc1)c(=O)n2C,0.592
21,CC1(C)NC(=O)N(CC(=O)N2CCN(c3cccc(C(F)(F)F)c3)CC2)C1=O,6.26
22,CN(CCO)S(=O)(=O)c1ccc2c(c1)C(=NN)c1cc(S(=O)(=O)N(C)CCO)ccc1-2,9.76
23,CC(=O)Nc1sc(C)c(C)c1C(=O)OCC(=O)N(CC(C)C)c1c(N)n(Cc2ccccc2)c(=O)[nH]c1=O,-1.37
24,Cc1nn(CC(=O)NCc2ccc(C(=O)O)cc2)c(C)c1[N+](=O)[O-],21.5

row,Compound,"hERG current change (%, negative = inhibition) at 10uM [%]"
1,COc1ccc(N2CCN(CC(=O)Nc3c(C)cc(C)cc3C)CC2)cc1,0.738
2,COc1ccc(-n2nc(C(=O)NCC(=O)N3CCN(c4ccccc4OC)CC3)c3ccccc3c2=O)c(OC)c1,-18.4
3,COc1ccc(C2C(C#N)=C(N)N(c3sc4c(c3C#N)CCCC4)C3=C2C(=O)CC(C)(C)C3)cc1 (stereo not drawn),-2.99
4,CN(CC(=O)N1CCN(c2ccccn2)CC1)S(=O)(=O)c1cccc2nsnc12,-23.6
5,Cc1cc(Nc2ccc(N3CCOCC3)cc2)c2cccc(C)c2n1.Cl,-56.6
6,Cc1cccc(NC(=O)CSc2nnc(-c3cc(C)[nH]n3)n2N)c1,-29.1
7,CCOC(=O)c1ccc(S(=O)(=O)N2CCN(CC(O)COc3cccc(C(C)=O)c3)CC2)cc1.O=C(O)C(=O)O (stereo not drawn),-6.64
8,O=S(=O)(Nc1ccc(S(=O)(=O)N2CCCC2)cc1)c1ccccc1Br,3.27
9,O=c1oc2ccc(C#CC3(O)CCCCC3)cc2cc1-n1cc(C2(O)CCCCC2)nn1,24.7
10,Cc1cc(C(C)(C)C)ccc1OCC(=O)N/N=C\c1c(C)n(C)n(-c2ccccc2)c1=O,-66.3
11,COc1ccc(CC(C)NCCC(c2ccccc2)c2ccccc2)cc1 (stereo not drawn),-71.5
12,Cc1ccc(-c2cc([C@H]3[C@@H]4C=CCC[C@@]4(C)C(=O)N3Cc3ccccc3)ccc2F)cc1,8.75
13,CCN(CC)CCN(Cc1cc2cc(C)c(C)cc2[nH]c1=O)C(=S)NCc1ccco1,-52.8
14,COCCCNCCCCSc1ccc(Cl)cc1,-37.9
15,Cc1cc(C)nc(NC(=O)Cc2ccc(Cl)cc2)c1,-5.94
16,Cc1cccc(S(=O)(=O)c2c(N)n(/N=C/c3cccnc3)c3nc4ccccc4nc23)c1,-4.67
17,COc1ccc(CNc2oc(C)nc2C#N)cc1,-1.09
18,Cc1ccccc1SCC(=O)OCC(=O)Nc1ccc(N(C)C)cc1,10.4
19,CC(C)OC(=O)CCCNc1ccc([N+](=O)[O-])cc1[N+](=O)[O-],-41.4
20,CCOC(=O)c1c(C)[nH]c(C)c1S(=O)(=O)N(C)CC(=O)Nc1ccccc1C,14.4
21,COc1ccc(C(CC(=O)Nc2ccc(F)cc2)c2ccccc2)cc1 (stereo not drawn),9.13
22,COc1ccc(OC)c(NC(=O)c2cc(S(=O)(=O)N(C)C)ccc2N2CCCC2)c1,-68.1
23,COc1ccc(/C=C/C(=O)OC(C)CN2CCCCC2)cc1.Cl (stereo not drawn),-26.2
24,Cc1ccc(NC(=O)c2ccc(OC(=O)c3cc4ccccc4o3)cc2)cc1,8.66

row,Compound,"hERG current change (%, negative = inhibition) at 10uM [%]"
1,CC(C)=CCN1CCN(Cc2cccn2-c2ccccn2)CC1CCO (stereo not drawn),-55.4
2,CCn1cc(C(=O)NCCCN2CCCC2)c(=O)c2cc(S(=O)(=O)N3CCc4ccccc4C3)ccc21,-8.75
3,COc1ccc(C(CNC(=O)c2cccc(S(=O)(=O)Nc3ccc(C)cc3)c2)N2CCCCC2)cc1 (stereo not drawn),-30.7
4,O=C(COc1ccc2c3c(c(=O)oc2c1)CCC3)NC(Cc1ccc(Cl)cc1)C(=O)O (stereo not drawn),3.55
5,COc1ccc(-c2cc(C#N)nc(N3CCNCC3)n2)cc1,-79.3
6,O=C(CSc1ncnc2c1cnn2-c1ccc(F)cc1)NCC1CCCO1 (stereo not drawn),13.7
7,CNC(=O)c1csc(-c2ccc(Cl)cc2)n1,-4.29
8,COc1ccccc1N1C(=O)c2cccc3c(N(C)CCO)ccc(c23)C1=O,5.75
9,O=C(Nc1cccnc1)c1cnn2c(C(F)F)cc(C3CC3)nc12,-57.6
10,CC(C)n1c(O)c(N=NC(=O)CNC(=O)Cc2ccc(Cl)cc2)c2ccccc21,-39.1
11,Cc1ccc(C(=O)Nc2cccc(O)c2)cc1S(=O)(=O)N1CCCCCC1,11.2
12,COCCN(Cc1ccccc1)C(=O)c1cccc(S(=O)(=O)N2CCN(c3ccc(F)cc3)CC2)c1,-64.6
13,NS(=O)(=O)c1ccc(F)c(C(=O)O)c1,8.68
14,COc1ccc2oc(C(=O)OCC(=O)N3C(C)CCCC3C)c(C)c2c1 (stereo not drawn),-14.8
15,Cc1cccc(Nc2nc(N)c([N+](=O)[O-])c(N3CCN(C)CC3)n2)c1,-48
16,CCOC(=O)N1CCN(C(=O)CN(c2cccc(C)c2)S(=O)(=O)c2ccc(C)cc2)CC1,-39.7
17,Cc1ccc(C(=O)Nc2nc3ccccc3c(=O)s2)cc1,15.9
18,Cc1cc(OCC(=O)OCC(=O)Nc2cc(C(F)(F)F)ccc2N2CCOCC2)ccc1Cl,11.1
19,O=C1CSC(c2cn(-c3ccccc3)nc2-c2cc3ccccc3o2)N1Cc1ccccc1 (stereo not drawn),-6.82
20,CC1CCC(C(C)C)C(OC(=O)Cn2c(-c3ccccc3)[n+](C)c3ccccc32)C1.[Cl-] (stereo not drawn),-77.3
21,COc1cc(OC)cc(C(=O)/C=C2\Sc3ccccc3N2C)c1,9.82
